Source: PubChem
This is a sample that favours compounds with a hit; in the whole collection about 3.6% have one here.
Pf apPOL inh = Pf-apPOL DNA polymerase inhibition; hit rate 0.25% among 210,000; inhibition, % at 10 µM; Recombinant Pf-apPOL, molecular beacon fluorescence, 1.5 h
mHTT-CaM PPI inh = disrupts binding of mutant huntingtin to calmodulin; AlphaScreen His-mHTT/GST-CaM binding, luminescence; inhibition, % at 15 µM; hit rate 3.6% among 190,000; AID 1671202;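 note: 0% = both proteins with DMSO and 100% = one protein alone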
Starred values were filed as active, the others as inactive; nt = not tested or not shown; + = active, no number; ! = a repeat was not active. Cut-off read from the data, not from the text of the source: active = inhibition above about 50%; inactive = the rest.

SMILES	Pf apPOL inh	mHTT-CaM PPI inh
Cc1nc2c(oc3nc(-c4ccoc4)c4c(c32)CC(C)(C)OC4)c(-c2ccccc2)c1C(=O)O	-7	74*!
O=C(Cn1cnc([N+](=O)[O-])n1)Nc1cc(Oc2cccnc2)cc([N+](=O)[O-])c1	2	6
CCC(=O)NC(c1ccccc1Cl)c1cc(Cl)c2cccnc2c1O (centres undefined)	6	100*
O=C(c1ccco1)N1CCCC2(C1)Nc1ccccc1NC2=NC1CCCC1 (centres undefined)	-1	79*
O=C(c1ccc(F)cc1)N1CCC(CCOc2ccccc2)CC1	0	19
N/C(=N\OC(=O)Oc1ccccc1)c1ccccn1	-3	+
Cc1cccc(OCC(=O)N2CCCCC2c2nncn2CC2CC2)c1 (centres undefined)	-4	-7
Cc1ccccc1CNC(=O)C1(C)CCCN(S(=O)(=O)c2ccccc2)C1 (centres undefined)	0	2
Cc1nc2c(C(=O)NC3CC3)cnn2c(C)c1Cc1cccc(Cl)c1	-8	97*
Cc1nn(-c2ccccc2)c(C)c1CNCCN1CCOCC1	1	-5
Clc1ccc(-c2csc(Nc3ccc4c(c3)OCO4)n2)cc1	-7	-5
CCCSc1nnc2c(n1)OC(c1ccco1)Nc1ccccc1-2 (centres undefined)	-5	7
Cc1ccccc1OCC(=O)Nc1ccc2oc(-c3ccncc3)nc2c1	8	70*
COc1ccc(C2CC(c3cccc(C)c3)=NN2C(=O)CN2CCCCC2)cc1 (centres undefined)	-2	41
O=C(c1n[nH]c2c1CCCCCC2)N1CCc2c(nc3cc(-c4ccccc4)[nH]n3c2=O)C1	0	19
O=C(CSc1nnc(-c2ccco2)c(-c2ccco2)n1)c1ccc(Cl)cc1	-6	61*
c1ccc(C2=NN3C(C2)c2ccccc2OC3c2ccc3c(c2)OCO3)cc1 (centres undefined)	-1	5
OC[C@@H]1[C@@H](c2ccccc2)C(c2ccccc2)=NN1c1ccccc1	-4	-21
CC(C)NC(=O)N1CCCC(c2cccc(C(=O)N3CCCC3)c2)C1 (centres undefined)	-4	-2
Cc1ccc(C(=O)N2CCN(c3nc(C)nc(C)c3Cc3cccc(F)c3)CC2)cc1	0	31
CC1=C(C(=O)Nc2cccc(C(F)(F)F)c2)C(c2ccccc2)C2=C(CCCC2=O)N1 (centres undefined)	-2	36
CC1Oc2ccccc2C=C1C=CC(=O)O (centres undefined)	-9	-2
COc1ccc(NCc2ccc(C)cc2C)cc1OC	1	83*
N#CC1=C(N)Oc2n[nH]c(-c3ccccn3)c2C1c1ccco1 (centres undefined)	0	91*
COc1cc([N+](=O)[O-])cc(C=Nc2cc(C(C)(C)C)cc(Cl)c2O)c1O	-2	10
SMILES	Pf apPOL inh	mHTT-CaM PPI inh
OC(COCCC12CC3CC(CC(C3)C1)C2)CN1CCN(c2ccccn2)CC1 (centres undefined)	2	37
COCCC1CCN(C(=O)c2ccc(C#N)cc2)CC1	-4	-7
Cc1nc(OCC(=O)Nc2ccc(Cl)c(C(F)(F)F)c2)c2ccccc2n1	0	22
c1ccc2c(N3CCN(c4ncnc5ccccc45)CC3)ncnc2c1	57*	-4
OC(CCN1CCCCC1)c1ccc(-c2ccccc2)cc1 (centres undefined)	-4	nt
Cc1c(C)n(CC(O)CN2CCCCCC2)c2ccccc12 (centres undefined)	-8	10
O=C(NC(NCC1CCCO1)C(Cl)(Cl)Cl)c1ccco1 (centres undefined)	97*	-1
CCCC12CN3CC(C)(CN(C1)C(=O)c1ccccc1C3=O)C2=O	-2	-1
Cc1nc2c(oc3nc(-c4ccco4)c4c(c32)CC(C)(C)OC4)c(-c2ccccc2)c1C(=O)O	-2	49
CC(C)c1ccccc1NC(=O)Cc1csc(Nc2ncccn2)n1	-3	2
COc1ccccc1OCC#CCNC(=O)C1CCCC1	0	-4
COc1cc(OC)cc(C(=O)N2CCC(c3noc(-c4cccc(OC)c4)n3)CC2)c1	6	10
O=C(NCCCN1CCCC1)c1cc2n(n1)CCCN(Cc1ccc(Cl)cc1)C2=O	-5	52*
CSc1ccc(C(Nc2ccccn2)c2ccc3cccnc3c2O)cc1 (centres undefined)	2	99*
COc1cccc(C2CC(c3cccc(OC)c3OC)n3ncnc3N2)c1 (centres undefined)	2	2
CCc1ccc(NC(=O)CSc2nnc(-c3ccco3)c(-c3ccco3)n2)cc1	0	92*
COc1cccc(CNS(=O)(=O)c2ccc3[nH]c4c(c3c2)CCCCC4)c1	-7	73*
c1csc(C2Nc3ccccc3-c3nc4ccccc4n32)c1 (centres undefined)	-6	-16
CCN(CCNC(=O)CN1C(=O)/C(=C/c2ccccc2F)Sc2ccccc21)c1ccccc1	1	17
CCN1C(=O)C(C)(C)COc2cc(NC(=O)c3cc(C)on3)ccc21	-7	-9
NC(=O)C1(c2cccc(C(F)(F)F)c2)CC1	-6	-1
